# Test results published in PubChem BioAssay (NCATS).
# Records with an inconclusive call do not appear. A call without a number means that no potency is given here. Calls of active or inactive are those of the source. Calls come from the whole dose curve; as a rule, active = well fitted curve in the direction sought with a large enough effect; inconclusive = small, poorly fitted or top-dose-only effect, or another doubt; inactive = no such curve, though single readings can be large; an effect the other way counts as inactive or inconclusive.
# Biological target: Luciferin 4-monooxygenase (Photinus pyralis) (UniProt P08659)
# Assay: Biochemical firefly luciferase enzyme assay for NPC (AID 624030);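 note: purified P. pyralis luciferase at 10 nM with luciferin and ATP substrate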
# Conditions: purified P. pyralis luciferase, luminescence, 5 min; series mostly up to 58.6 µM
# Method in brief: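 Direct inhibition of firefly luciferase enzyme (10 nM final, 50 mM Tris Acetate) assessed by luminescence within 5 minutes. Percent activity scaled between DMSO and PTC124 positive control, with concentration-effect curves classified by fit quality and response.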
# Note: nearly all actives have a fitted effect of over 70% in size.
# Luciferin 4-monooxygenase (Photinus pyralis), sequence (P08659 whole entry, looked up): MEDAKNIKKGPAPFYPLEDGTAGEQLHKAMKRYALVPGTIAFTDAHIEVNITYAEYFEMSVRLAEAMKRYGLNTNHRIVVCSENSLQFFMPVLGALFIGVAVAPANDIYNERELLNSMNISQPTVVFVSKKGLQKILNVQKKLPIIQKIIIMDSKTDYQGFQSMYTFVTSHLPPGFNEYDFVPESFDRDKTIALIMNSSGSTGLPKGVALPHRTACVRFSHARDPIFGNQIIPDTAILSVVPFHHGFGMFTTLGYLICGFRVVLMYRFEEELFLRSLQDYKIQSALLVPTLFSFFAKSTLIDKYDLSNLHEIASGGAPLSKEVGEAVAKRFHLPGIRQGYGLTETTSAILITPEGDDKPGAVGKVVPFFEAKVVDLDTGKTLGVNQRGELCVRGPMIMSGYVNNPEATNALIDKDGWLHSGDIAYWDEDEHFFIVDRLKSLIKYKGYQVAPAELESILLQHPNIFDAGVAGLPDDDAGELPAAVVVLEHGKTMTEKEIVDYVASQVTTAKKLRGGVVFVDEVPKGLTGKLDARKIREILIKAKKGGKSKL
row,SMILES,Potency
1,N=C(N)c1ccc(/C=C/c2ccc(C(=N)N)cc2O)cc1,inactive
2,CCC(=O)c1ccc2c(c1)N(CCCN1CCN(CCO)CC1)c1ccccc1S2,inactive
3,CCN(CC)C(=S)S,inactive
4,CCCCCCCCCCCCCC(=O)OCC(COP(=O)([O-])OCC[N+](C)(C)C)OC(=O)CCCCCCCCCCCCC (stereo not given),inactive
5,CC(=O)[C@H]1CC[C@H]2[C@@H]3C=CC4=CC(=O)CC[C@@]4(C)[C@H]3CC[C@]12C,inactive
6,COc1ccc(C[C@H](C)NC[C@@H](O)c2ccc(O)c(NC=O)c2)cc1,inactive
7,CCCCCCCCCCCCCCCCCC[N+](C)(C)CCC[Si](OC)(OC)OC,inactive
8,Cc1ncc(C[n+]2csc(CCO)c2C)c(N)n1,inactive
9,CC(=O)N[C@@H](C=O)[C@@H](O)[C@H](O)[C@H](O)CO,inactive
10,CC(=O)NCCCS(=O)(=O)O,inactive

# Test system: not listed separately
# Assay: S16 Schwann cell viability assay (CellTiter-Glo assay) (AID 624031);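 note: cellular ATP luminescence as a viability measure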
# Conditions: S16 rat Schwann cells viability, 24 h; series mostly up to 57.5 µM
# Method in brief: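 Native S16 Schwann cells (rat), serum-containing medium, overnight attachment then 24 h drug exposure at 37 °C/5% CO2. CellTiter-Glo ATP signal; normalized to cell-free and vehicle wells.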
row,SMILES,Potency
1,N=C(N)c1ccc(/C=C/c2ccc(C(=N)N)cc2O)cc1,inactive
2,CC(=O)[C@H]1CC[C@H]2[C@@H]3C=CC4=CC(=O)CC[C@@]4(C)[C@H]3CC[C@]12C,inactive
3,CCCCCCCCCCCCCCCCCC[N+](C)(C)CCC[Si](OC)(OC)OC,inactive
4,Cc1ncc(C[n+]2csc(CCO)c2C)c(N)n1,inactive
5,CC(=O)NCCCS(=O)(=O)O,inactive
